# Compound activity from PubChem BioAssay.
# Shown are actives, neighbours in structure and some others; about 2.8% of the full set was active somewhere.
# EWS-Fli block: inhibitors of EWS/Fli oncoprotein transcriptional activity; A673 NR0B1-luciferase reporter, viability-normalised; inhibition, % at 12.6 µM; 350,000 tested, 0.67% active; AID 651661;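 active = mean inhibition of at least 50% after viability correction, with every replicate also passing that limit; inconclusive = mean reaches 50% but only one of two replicates passes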;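 also: firefly luciferase signal divided by Alamar Blue viability fluorescence both relative to DMSO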
# PAX8 reporter: PAX8 transcriptional activity inhibition; inhibition, % at 12.6 µM; RMG-I TPO-luciferase reporter, SteadyGlo, 24 h; 360,000 tested, 1.2% active;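 active = mean replicate inhibition at least 60% with every replicate also reaching 60%; inconclusive = only one of the two criteria is met; inactive = mean below 60% and not all replicates reaching 60%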;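 also: luciferase light reporting Pax8 driven TPO promoter activity; plate controls were median of neutral control wells for no effect and mitoxantrone controls for full effect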
# TROY NFkB inh: inhibitors of TROY-dependent NF-kB signaling. Q293 LMP1-TROYcd NF-kB luciferase reporter, 4 h. inhibition, % at 10 µM. 360,000 tested, 0.98% active;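 active = compounds whose plate-normalised and pattern-corrected inhibition of the luciferase reporter signal at the single screening dose is 50% or more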
# TWEAK Fn14 block: inhibitors of TWEAK-Fn14 interaction signaling; inhibition, % at 10 µM; AID 1159606; TWEAK-stimulated Fn14 reporter cells, luciferase luminescence, 8 h; 360,000 tested, 2% active; in the data active = inhibition above about 50%
# LGR2 antag: Drosophila LGR2 receptor signaling inhibition. HEK293 LGR2, CRE-luciferase, bursicon-stimulated, 4 h. inhibition, % at 9.99 µM. 380,000 tested, 0.35% active;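 active = drop in luminescence signal, shown as inhibition above about 50% in the replicate tests, limit read from the data, passing the limit was not always enough; inconclusive = probably only some replicates passing the limit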;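 also: agonist challenge used bursicon conditioned medium at about half maximal strength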
# Numbers without * were called inactive; ? = inconclusive; . = no result given; ! = a repeat was not active.
SMILES,EWS-Fli block,PAX8 reporter,TROY NFkB inh,TWEAK Fn14 block,LGR2 antag
C[C@@H]1CN([C@H](C)CO)C(=O)Cc2cc(NS(=O)(=O)c3ccc(Cl)cc3)ccc2O[C@@H]1CN(C)Cc1ccc(C(F)(F)F)cc1,-1,0,.,.,?
CCc1ccccc1-n1c(SCC(=O)Nc2ccc3c(c2)OCCO3)nc2[nH]ncc2c1=O,.,.,80*,88*,8
COC(=O)C[C@@H]1CC[C@H]2[C@@H](COc3ccc(NC(=O)Nc4cccc(Cl)c4)cc3C(=O)N2C)O1,45,39,.,.,-5
C[C@@H]1CCCCO[C@H](CN(C)Cc2ccc(Cl)c(Cl)c2)[C@@H](C)CN([C@H](C)CO)C(=O)c2cc(NS(=O)(=O)c3ccc(F)cc3)ccc2O1,-4,21,.,.,-10
CNS(=O)(=O)c1cc(NC(=O)c2cncn2-c2ccccc2)ccc1C,5,2,11,79*,6
CN1C(=O)c2cc(NC(=O)c3cccc(F)c3)ccc2OC[C@H]2O[C@H](CC(=O)O)CC[C@H]21,-7,29,.,.,12
Cc1ccc(NS(=O)(=O)c2cccc(C(=O)N/N=C/c3c(C)nn(-c4ccccc4)c3N3CCCC3)c2)c(C)c1,.,14,14,57*,14
Cc1cc2nc(N3C(=O)CNC3=S)sc2cc1C,9,-59,63*,90*,?
COc1ccc(OC)c(C2=CC(=O)C[C@H](c3ccc4c(c3)OCO4)C2)c1,66*,-7,22,7,3
C=CC[C@@H](CC(=O)N(CCO)Cc1ccccc1)C(=O)N[C@H](COC(=O)[C@@H](CC=C)CC(=O)OC(C)(C)C)Cc1c[nH]c2ccccc12,-5,55,30,28,14
O=C1C=C(O)c2cccc(O)c2C1=O,9,.,-1,1,.
Cc1ccc(C(C)C)c(OCc2nn(CC(=O)c3ccc(Cl)cc3)c3[n+]2CCCCC3)c1,?,66*,50,-19,.
CN(CC1CCCO1)S(=O)(=O)c1ccc(C(=O)Nc2nc3cc4c(cc3s2)OCO4)cc1 (stereo not given),19,19,30,53*,19
Cc1noc(C)c1NC(=O)Nc1ccc2c(c1)CC(=O)N([C@@H](C)CO)C[C@H](C)[C@H](CN(C)Cc1ccc(C(F)(F)F)cc1)O2,5,72*,.,.,38
CO[C@H]1CN(C)C(=O)c2cc(NC(=O)Cc3ccccc3)ccc2OC[C@H](C)NC[C@H]1C,0,-9,.,.,15
CC(=O)Nc1ccc(NC(=O)C2Cc3c(-c4ccc5c(c4)OCO5)ccnc3O2)cc1 (stereo not given),3,-12,9,-11,5
COc1cccc(-c2cc(C(=O)N3CCOCC3)no2)c1,-46,-79,-16,-46,-22
Cc1ccc(S(=O)c2snnc2C)cc1 (stereo not given),20,-19,-12,7,-10
COc1cccc(C(=O)Nc2ccc3c(c2)C(=O)N(C)[C@@H]2CC[C@H](CC(=O)NCc4ccccc4F)O[C@@H]2CO3)c1,4,1,.,.,-17
O=C(NC1CCCCC1)N[C@H]1CC[C@H](CCNS(=O)(=O)c2ccc(Cl)cc2)O[C@H]1CO,5,24,.,.,-9
CCC(=O)Nc1c(S(=O)(=O)c2ccc(C)cc2)c2nc3ccccc3nc2n1C(C)c1ccccc1 (stereo not given),10,37,34,35,15
O=C(C[C@H]1CC[C@@H]2[C@H](COC[C@H](O)CN2C(=O)c2ccc(F)cc2)O1)N1CCOCC1,-1,-11,.,.,-3
CCN(CC)c1ccc(/C=C(\C#N)c2ccccn2)cc1,.,.,71*,77*,.
Fc1cccc2sc(Nc3nc4c(F)cccc4s3)nc12,.,-12,-7,-29,-46
O=C1NC(Cc2ccccc2)c2nc3ccccc3c(=O)n2-c2cc3ccccc3cc21 (stereo not given),47,48,4,2,16
SMILES,EWS-Fli block,PAX8 reporter,TROY NFkB inh,TWEAK Fn14 block,LGR2 antag
C[C@H](NC(=O)C[C@@H]1CC[C@H]2[C@@H](COC[C@@H](O)CN2C(=O)Nc2cc(Cl)cc(Cl)c2)O1)c1ccccc1,8,-25,.,.,10
CN(C)CCCNC1=CC(=O)OC12CCCCC2,.,.,.,90*,.
O=C(Nc1cccc(Cl)c1)c1ccc2c(=O)n3c(nc2c1)CCCCC3,.,.,53*,41,.
COc1cccc(S(=O)(=O)N(C)C[C@@H]2Oc3ncc(C#CC(C)(C)O)cc3C(=O)N([C@H](C)CO)C[C@@H]2C)c1,-19,.,.,.,5
COc1ccc(C(CCNCc2ccc(F)cc2)c2ccc(F)cc2)cc1 (stereo not given),7,-2,11,-19,59*
COc1c(F)cccc1C1=CC(=O)C[C@H](c2ccc3c(c2)OCO3)C1,-6,-15,-20,-44,-21
CC(C)(C)N=C1NN=C(c2cc3ccccc3o2)CS1,.,-149,70*,63*,-17
C=CCn1c(SC(F)F)nc2scc(-c3ccco3)c2c1=O,13,82*,-7,26,-10
NC(=O)C1CCN(CC(O)COc2ccc(-c3ccccc3)cc2)CC1 (stereo not given),-2,-1,-20,107*,4
COc1ccc2nc(NC(=O)/C=C/c3ccc4c(c3)OCO4)sc2c1,.,-9,.,.,13
O=c1cc(Nc2ccc3c(c2)OCCO3)[nH]c(=O)n1Cc1ccc(F)cc1,-2,.,51*,69*,-1
c1ccc(N2CCN(c3ncnc4sc5c(c34)CCC5)CC2)cc1,.,.,44,59*,.
Cc1nc2ccccn2c1C(=O)/C=C/c1ccc(F)cc1,.,.,7,41,.
CN(C)c1ccc(/C=C/c2nc3ccccc3s2)cc1,.,.,65*,105*,.
CN(C)S(=O)(=O)c1cccc(NC(=S)Nc2cccc3cnccc23)c1,-24,-27,44,73*,19
CCOc1ccccc1C(=O)Nc1nnc(SCC(=O)N2CCOCC2)s1,-15,-1,-12,-6,4
CSC1SCC2C(=O)N(C)C(C(C)C)C(=O)OCC(NC(=O)c3cnc4ccccc4n3)C(=O)NC(C)C(=O)N(C)C1C(=O)N(C)C(C(C)C)C(=O)OCC(NC(=O)c1cnc3ccccc3n1)C(=O)NC(C)C(=O)N2C (stereo not given),16,97*,65*,92*,99*
COCC(=O)Nc1ccc2c(c1)C(=O)N(C)C[C@H](OC)[C@@H](C)CN(C(=O)CC1CC1)[C@@H](C)CO2,-8,.,.,.,15
CC(=O)c1ccc(NCCC(=O)c2ccccc2)cc1,-30,-32,49,69*,-32
CN(C)C(=O)C[C@@H]1C=C[C@H](NC(=O)c2ccc(F)cc2)[C@@H](CO)O1,.,.,.,.,-7
O=C(CS(=O)(=O)c1ccccc1)Nc1ncc([N+](=O)[O-])s1,4,-30,29,3,0
Cc1cc(C(=O)Nc2cccc3c2O[C@@H](CN(C)Cc2ccc(Oc4ccccc4)cc2)[C@H](C)CN([C@H](C)CO)C3=O)n(C)n1,-7,29,.,.,25
COc1cc(/C=N/Nc2nc(Nc3ccc(C)cc3)nc(-n3nc(C)cc3C)n2)cc(OC)c1OC,.,89*,-20,43,.
COc1ccc(-c2csc(NC(=O)c3ccccc3NS(=O)(=O)c3ccc(C)cc3)n2)cc1,15,0,70*,93*,33
CCOc1ccccc1/C=N/n1c(C2CCCCC2)n[nH]c1=S,5,-14,14,-17,8
NNc1nc2ccccc2c(=O)n1Cc1ccccc1,-51,34,-53,74*,-36
O=S(=O)(NC1CC1)c1ccc(Cl)cc1F,-6,-9,2,99*,-10
CC(CC(=O)Nc1ccc2c(c1)c(=O)n(C)n2-c1ccccc1)c1ccccc1 (stereo not given),56*,-6,27,14,11
COc1cccc(-c2ccc(C3[C@H]4CNC[C@@H]3N4Cc3ccc(F)cc3)cc2)c1 (stereo not given in full),63*!,-1,.,.,-14
